Drawing on PubChem BioAssay AID720631 (The Scripps Research Institute Molecular Screening Center, 2013), this text covers inhibition for 26 molecules.

In general, inhibition refers to the drop in the measured response relative to a control, in per cent.

The list shows a part of the results. Activity calls are given as the source filed them.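 How the source made its calls: active means inhibition above the mean of compounds lying within the control limits plus 3 SD (cut at about 16% in these data); inactive means the rest.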

This assay deals with Fibrinogen beta chain (Homo sapiens) (UniProt P02675). The assay can be described thus: inhibitors of Tn6 peptide binding to fibrin DD(E), confirmation, biochemical, fluorescence polarization, human fibrin, Tn6 probe (AID 720631).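 Further: 0% = plate median of compound wells and 100% = inhibitor peptide control.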 As to conditions: FP displacement of TRITC-Tn6 peptide from DD(E); at 8.3 µM; stronger effect = higher value; 0% = per-plate median of test wells. (In fluorescence polarisation assays a small probe gives low polarisation when free and higher when bound to something large.)
Sequence of Fibrinogen beta chain (Homo sapiens) (P02675 whole entry, looked up): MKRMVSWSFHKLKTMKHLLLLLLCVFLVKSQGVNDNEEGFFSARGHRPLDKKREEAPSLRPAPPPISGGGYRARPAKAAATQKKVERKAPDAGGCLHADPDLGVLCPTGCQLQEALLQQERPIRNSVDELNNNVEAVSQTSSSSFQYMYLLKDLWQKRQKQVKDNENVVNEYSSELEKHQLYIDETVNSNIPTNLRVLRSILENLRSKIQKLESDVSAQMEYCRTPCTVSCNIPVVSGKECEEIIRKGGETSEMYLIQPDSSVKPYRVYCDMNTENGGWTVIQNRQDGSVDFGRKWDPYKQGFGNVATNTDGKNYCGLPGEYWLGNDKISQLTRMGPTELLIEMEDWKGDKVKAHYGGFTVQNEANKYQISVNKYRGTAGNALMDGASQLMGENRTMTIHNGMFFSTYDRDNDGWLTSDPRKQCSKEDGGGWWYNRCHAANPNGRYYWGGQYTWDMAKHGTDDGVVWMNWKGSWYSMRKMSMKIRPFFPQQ
`O=C(NCCNc1ccccc1[N+](=O)[O-])c1ccccc1F`: the inhibition was -1.55% (inactive).

As for `O=C(CCl)NNc1cccc(Cl)n1`, the inhibition is 4.87% (inactive).

On to `CONc1nc2nonc2nc1NOC`, for which the inhibition is -1.66% (inactive).

Regarding `Cc1nnsc1S(=O)(=O)Cc1ccccc1Cl`, the inhibition was -10.5% (inactive).

`CCC1C(=O)NCCN1C(=O)c1ccc2nc(Cc3ccc(OC)cc3)oc2c1` (stereo unspecified): the inhibition was -13.1% (inactive).

As to `O=c1cc(Cn2nnc(-c3ccc(Cl)cc3)n2)nc2sccn12`, the inhibition was -6.19% (inactive).

Turning to `CCOC(=O)N1CCN(Cc2nc(N)nc(Nc3ccc(C)cc3)n2)CC1`, the inhibition was -3.1% (inactive).

Take `Cc1cc2nc3c(=O)[nH]c(=O)nc-3n(C[C@H](O)[C@H](O)[C@H](O)CO)c2cc1C`: the inhibition was 12.4% (inactive).

As to `COc1ccc(Nc2nc(-c3cccnc3)nc3ccccc23)cn1`, the inhibition was -6.63% (inactive).

In the case of `Oc1ccc(N=Cc2sc3ccccc3c2Cl)cc1`, the inhibition was -11.2% (inactive).

For `Cc1ccc(-c2nn(-c3ccccc3)cc2/C=C/C(=O)Nc2cccc(S(N)(=O)=O)c2)cc1`, the inhibition was 4.74% (inactive).

For the molecule `Cc1cc2cc(CNC(=O)c3ccc(S(=O)(=O)N4CCOCC4)cc3)ccc2[nH]1`, the inhibition is -6.87% (inactive).

On to `Cc1ccc(NC(=O)CN2CCc3ccccc3C2)cc1`, for which the inhibition is -6.7% (inactive).

Consider `Cc1ccc(-c2nc(C)sc2CC(=O)O)cc1`, for which the inhibition was 1.06% (inactive).

As to `Cc1nn(C)cc1N1C(=O)c2cccc3c(N)ccc(c23)C1=O`, the inhibition is 1.67% (inactive).

In the case of `COc1cc(NC(=O)c2ccc(CNc3c(N4CCCC4)c(=O)c3=O)cc2)cc(OC)c1OC`, the inhibition is -4.66% (inactive).

In the case of `O=C(Nc1cccc(-c2nc3ccccc3[nH]2)c1)c1ccc(C(=O)Nc2cccc(-c3nc4ccccc4[nH]3)c2)cc1`, the inhibition is 29.2% (active).

As for `CCc1cc(-c2nnc(SCC(=O)NC3CC3)n2C)cs1`, the inhibition was 2.54% (inactive).

As to `Cc1cc(C)c2nc(NC(=O)C3CCCO3)sc2c1` (stereo unspecified), the inhibition was 4.35% (inactive).

Take `CCc1ccccc1NC(=S)Nc1cc(OC)c(NC(=O)C(C)C)cc1OC`: the inhibition was -4.51% (inactive).

For the molecule `O=c1[nH]n(-c2ccc([N+](=O)[O-])cc2)c(=O)c2ccccc12`, the inhibition is 12.3% (inactive).

As to `COc1ccc(N2C(=O)NC(NS(=O)(=O)c3ccc(Cl)cc3)(C(F)(F)F)C2=O)cc1` (stereo unspecified), the inhibition was 1.83% (inactive).

Turning to `COc1ccc(Nc2nc(-c3ccccc3)cs2)cc1`, the inhibition is -0.61% (inactive).

Take `CN1c2ccc(C=O)c3c(C=O)ccc(c23)N(C)C1(C)C`: the inhibition was -6.98% (inactive).

On to `Cc1cc2ccccc2n1CCNC(=O)COc1ccc2ccccc2c1`, for which the inhibition is 12.1% (inactive).

In the case of `CCOCC(=O)NCc1ccc2c(c1)cc(C)n2C`, the inhibition was 0.62% (inactive).
